According to PubChem BioAssay (NCATS):
Where “and” joins values, the source holds several entries; their conditions need not be identical. Equal values may be shown once. Records with an inconclusive call do not appear. More than one record can exist for a structure, and the calls need not agree. Calls of active or inactive are those of the source. The call rests on the fitted dose curve; in most records, active means well fitted curve in the direction sought with a large enough effect; inconclusive means small, poorly fitted or top-dose-only effect, or another doubt; inactive means no such curve, though single readings can be large; an effect the other way counts as inactive or inconclusive.

Experiments:
SC27B = experiment: qHTS profiling for inhibitors of Plasmodium falciparum proliferation (AID 504749); further: nearly all actives have a fitted effect of over 60% in size; further: potency means the concentration at half of the fitted maximal effect; conditions: P. falciparum in erythrocytes, SYBR Green DNA, 72 h; series mostly up to 28.7 µM
Procedure, shortened: (§1)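 Quantitative HTS: compounds pinned into medium, infected erythrocytes added (0.3% parasitemia, 2.5% hematocrit), 72 h culture at 37 C under 5% CO2. Saponin/Triton lysis with SYBR Green I, overnight RT, then fluorescence read.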

TAB109 = experiment: as above; conditions: P. falciparum in erythrocytes, SYBR Green DNA, 72 h; series mostly up to 28.7 µM
Procedure, shortened: as §1

TAB113 = experiment: as above; conditions: P. falciparum in erythrocytes, SYBR Green DNA, 72 h; series mostly up to 28.7 µM
Procedure, shortened: as §1

TAB165 = experiment: as above; conditions: P. falciparum in erythrocytes, SYBR Green DNA, 72 h; series mostly up to 28.7 µM
Procedure, shortened: as §1

W2 = experiment: as above; conditions: P. falciparum in erythrocytes, SYBR Green DNA, 72 h; series mostly up to 28.7 µM
Procedure, shortened: as §1

CRL-7250 = normal cell line; experiment: Cytotoxic Profiling of Annotated Libraries Using Quantitative High-Throughput Screening (AID 1296008); conditions: Five cell lines viability, CellTiter-Glo ATP luminescence, 48-72 h; max response: stronger effect = lower value; further: nearly all actives have a fitted effect of over 60% in size; further: potency means the concentration at half of the fitted maximal effect; on max response: on the % scale 0 is the no-effect control and ±100 the full control effect
Procedure, shortened: (§2)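 Compounds were pin-transferred onto cells and incubated 48 or 72 hr at 37 degree Celsius, 95% humidity. CellTiter-Glo was added, plates sat 10 min at room temperature, then ATP-coupled luminescence was imaged as the viability read-out.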

HEK293 = experiment: as above; conditions: Five cell lines viability, CellTiter-Glo ATP luminescence, 48-72 h; max response: stronger effect = lower value
Procedure, shortened: as §2

HaCat [1] = experiment: as above; conditions: Five cell lines viability, CellTiter-Glo ATP luminescence, 48-72 h; max response: stronger effect = lower value
Procedure, shortened: as §2

KB-3-1 = experiment: as above; conditions: Five cell lines viability, CellTiter-Glo ATP luminescence, 48-72 h; max response: stronger effect = lower value
Procedure, shortened: as §2

NIH3T3 [2] = experiment: as above; conditions: Five cell lines viability, CellTiter-Glo ATP luminescence, 48-72 h; max response: stronger effect = lower value
Procedure, shortened: as §2

HACAT [3] = experiment: qHTS assay to identify novel small-molecules to repurpose for Merkel cell carcinoma treatment (AID 1296009); conditions: MCC and control cell lines, CellTiter-Glo viability, 72 h; series mostly up to 44.8 µM; further: nearly all actives have a fitted effect of over 60% in size; further: potency means the concentration at half of the fitted maximal effect
Procedure, shortened: (§3)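 Viability readout: ATP luminescence (CellTiter-Glo) after 72 hr drug exposure at 37 degree celsius. Dose-response format was 8 points for NPC and 11 points for MIPE; data normalized to in-plate controls.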

MCC-13 = experiment: as above; conditions: MCC and control cell lines, CellTiter-Glo viability, 72 h; series mostly up to 46 µM
Procedure, shortened: as §3

MCC-26 = experiment: as above; conditions: MCC and control cell lines, CellTiter-Glo viability, 72 h; series mostly up to 46 µM
Procedure, shortened: as §3

MKL-1 = experiment: as above; conditions: MCC and control cell lines, CellTiter-Glo viability, 72 h; series mostly up to 46 µM
Procedure, shortened: as §3

MKL-2 = experiment: as above; conditions: MCC and control cell lines, CellTiter-Glo viability, 72 h; series mostly up to 46 µM
Procedure, shortened: as §3

UISO = experiment: as above; conditions: MCC and control cell lines, CellTiter-Glo viability, 72 h; series mostly up to 46 µM
Procedure, shortened: as §3

WaGa = experiment: as above; conditions: MCC and control cell lines, CellTiter-Glo viability, 72 h; series mostly up to 46 µM
Procedure, shortened: as §3

C33A = experiment: Primary qHTS to identify gynecologic anti-cancer compounds using libraries of approved drugs and bioactive compounds (AID 1345084); conditions: Gynecologic cancer cell panel viability, ATPlite luminescence, 48 h; series mostly up to 57.5 µM; further: on the % scale 0 is the no-effect control and ±100 the full control effect; nearly all actives have a fitted effect of over 55% in size
Procedure, shortened: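 Measured: luminescence after ATPlite addition (15 min, RT). Exposure: 48 h, 37 C, 5% CO2.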

NIH3T3 [4] = experiment: qHTS assay to identify novel small-molecules to repurpose for Merkel cell carcinoma treatment (AID 1296009); conditions: MCC and control cell lines, CellTiter-Glo viability, 72 h; series mostly up to 44.8 µM; further: nearly all actives have a fitted effect of over 60% in size; further: potency means the concentration at half of the fitted maximal effect
Procedure, shortened: as §3

HEK293T = experiment: as above; conditions: MCC and control cell lines, CellTiter-Glo viability, 72 h; at 44.8 µM (top of the series) unless noted
Procedure, shortened: as §3

COc1nc(C)nc(Cl)c1NC1=NCCN1
inactive: Potency (SC27B) | Potency (TAB109) | Potency (TAB113) | Potency (TAB165) | Potency (W2) | max response (CRL-7250) -8.35% | max response (HEK293) -5.08% and -4.05% | outcome (HaCat [1]) | max response (KB-3-1) 11.6% and 7.19% | max response (NIH3T3 [2]) -2.5% and 2.31% | outcome (HACAT [3]) | Potency (MCC-13) | Potency (MCC-26) | Potency (MKL-1) | Potency (MKL-2) | Potency (UISO) | Potency (WaGa) | Potency (C33A)

O=c1c(-c2ccc(O)cc2)coc2cc(O)cc(O)c12
inactive: Potency (SC27B) | Potency (TAB109) | Potency (TAB113) | Potency (TAB165) | max response (CRL-7250) 4.48% | max response (HEK293) -3.7% | max response (HaCat [1]) 0.82% | outcome (HaCat [1]) | max response (KB-3-1) 32.1% | outcome (KB-3-1) | max response (NIH3T3 [2]) -9.8% and -21.1% | outcome (HACAT [3]) | Potency (MCC-13) | Potency (MCC-26) | Potency (MKL-1) | Potency (MKL-2) | Potency (UISO) | Potency (C33A)
inactive and 26.6 µM (active): Potency (WaGa)

COc1cc2nc(N(C)CCCNC(=O)C3CCCO3)nc(N)c2cc1OC (stereo not drawn)
inactive: max response (CRL-7250) -3.88% | max response (HEK293) 0.95% | max response (HaCat [1]) -0.905% and -4.65% | max response (KB-3-1) 9.19% and 1.98% | outcome (NIH3T3 [2]) | Potency (MCC-13) | Potency (MCC-26) | Potency (MKL-1) | Potency (MKL-2) | outcome (NIH3T3 [4]) | Potency (UISO) | Potency (WaGa) | Potency (C33A)

CCC1(C)CC(=O)NC1=O (stereo not drawn)
inactive: max response (CRL-7250) 0.182% | outcome (HEK293) | max response (HaCat [1]) -13.5% | outcome (HaCat [1]) | max response (KB-3-1) 7.96% and 9.28% | outcome (NIH3T3 [2]) | outcome (HACAT [3]) | outcome (HEK293T) | Potency (MCC-13) | Potency (MCC-26) | Potency (MKL-1) | Potency (MKL-2) | outcome (NIH3T3 [4]) | Potency (UISO) | Potency (WaGa) | Potency (C33A)

CS(=O)(=O)CCNCc1ccc(-c2ccc3ncnc(Nc4ccc(OCc5cccc(F)c5)c(Cl)c4)c3c2)o1
inactive and 16.8 µM (active): Potency (WaGa)
inactive: Potency (SC27B) | Potency (TAB109) | Potency (TAB113) | Potency (TAB165) | Potency (W2) | outcome (CRL-7250) | max response (KB-3-1) 0.0192% | max response (NIH3T3 [2]) -52.4% | Potency (MCC-13) | Potency (MCC-26) | Potency (MKL-1) | Potency (UISO) | Potency (C33A)
active: Potency (HEK293) 4.18 µM and 6.68 µM and 9.2 µM | Potency (HaCat [1]) 46.9 nM and 266 nM | Potency (MKL-2) 11.9 µM

CN(C)CCOC(c1ccccc1)c1ccccc1
inactive: Potency (SC27B) | Potency (TAB113) | max response (CRL-7250) -3.47% and -12.2% | outcome (HEK293) | outcome (HaCat [1]) | max response (KB-3-1) 4.19% and -2.75% | outcome (KB-3-1) | outcome (NIH3T3 [2]) | outcome (HACAT [3]) | outcome (HEK293T) | Potency (MCC-13) | Potency (MCC-26) | Potency (MKL-1) | Potency (MKL-2) | outcome (NIH3T3 [4]) | Potency (UISO) | Potency (WaGa) | Potency (C33A)
active: Potency (W2) 0.953 µM

CC(C)NCC(O)COc1ccc(CCOCC2CC2)cc1 (stereo not drawn)
inactive: Potency (SC27B) | max response (CRL-7250) -5.76% | max response (HEK293) -0.0868% and -3.99% | max response (HaCat [1]) 2.43% | outcome (HaCat [1]) | max response (KB-3-1) 1.84% | max response (NIH3T3 [2]) 2.13% and -7.76% | outcome (HACAT [3]) | Potency (MCC-13) | Potency (MCC-26) | Potency (MKL-1) | Potency (MKL-2) | Potency (UISO) | Potency (WaGa) | Potency (C33A)
active: Potency (W2) 15.1 µM

CC12CC3CC(C)(C1)CC(N)(C3)C2
3.72 µM (active) and inactive: Potency (WaGa)
inactive: Potency (SC27B) | Potency (TAB109) | Potency (TAB113) | Potency (TAB165) | outcome (CRL-7250) | max response (HEK293) -1.65% and -16.7% | max response (HaCat [1]) 0.352% and -2.07% | max response (KB-3-1) 0.442% | max response (NIH3T3 [2]) 1.33% and -0.312% | Potency (MCC-13) | Potency (MCC-26) | Potency (MKL-1) | Potency (MKL-2) | Potency (UISO) | Potency (C33A)

Cc1ccccc1N1C(=O)c2cc(S(N)(=O)=O)c(Cl)cc2NC1C (stereo not drawn)
inactive: max response (CRL-7250) -4.5% | outcome (HEK293) | max response (HaCat [1]) 0.851% | outcome (HaCat [1]) | max response (KB-3-1) 2.47% and -15% and -2.37% | max response (NIH3T3 [2]) 4.24% | outcome (NIH3T3 [2]) | outcome (HACAT [3]) | outcome (HEK293T) | Potency (MCC-13) | Potency (MCC-26) | Potency (MKL-1) | Potency (MKL-2) | outcome (NIH3T3 [4]) | Potency (UISO) | Potency (WaGa) | Potency (C33A)

CC(CCc1ccc(O)cc1)NCCc1ccc(O)c(O)c1 (stereo not drawn)
active: Potency (CRL-7250) 23.7 µM | Potency (MKL-1) 7.5 µM | Potency (MKL-2) 23.5 µM and 11.9 µM
inactive: Potency (SC27B) | Potency (TAB109) | Potency (TAB113) | Potency (TAB165) | max response (HEK293) -19% | max response (HaCat [1]) 0.349% | outcome (HaCat [1]) | max response (KB-3-1) -2.1% | max response (NIH3T3 [2]) -1.03% and 1.16% | outcome (HACAT [3]) | Potency (MCC-13) | Potency (MCC-26) | Potency (WaGa) | Potency (C33A)
